The structures appear in SMILES notation. Among all 7,900 compounds or so, about 400 (5.1%) showed an effect of 50% or more. Only a selection was taken, and strong results are over-represented in it overall.

Sequence of Parkinson's disease protein 7 (PARK7/DJ1) (Q99497 whole entry, looked up, the tested form may be a part): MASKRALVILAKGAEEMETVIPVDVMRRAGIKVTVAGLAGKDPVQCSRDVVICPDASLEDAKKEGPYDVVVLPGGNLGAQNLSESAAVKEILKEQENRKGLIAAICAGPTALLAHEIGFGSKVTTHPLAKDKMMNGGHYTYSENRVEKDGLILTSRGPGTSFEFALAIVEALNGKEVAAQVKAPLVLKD

In the assay the target is Parkinson's disease protein 7 (PARK7/DJ1) (human, UniProt Q99497). Put plainly: primary screen, percent inhibition; read as competition with a fluorescent probe by fluorescence polarization; higher = more effect of the substance. As to conditions: 100 µM. On the procedure:
The screen was conducted using the conditions as described above in 1536-well plates (Corning 3724) with a reaction volume of 8 μL per well. The compound library containing 7887 covalent fragments was purchased at Enamine Ltd. and received as 100 mM DMSO stocks in 384 well LDV Echo plates (Labcyte LP-0200). Stock solutions of 0.26 μM PARK7 and 80 nM JYQ-107 were prepared. Using a Labcyte Echo550 acoustic dispenser, 8 nL of the DMSO stock solution of the library compounds was transferred from the source plates into the empty 1536-well screening plates to obtain a 100 μM final compound concentration. Next, PARK7 (6 μL, final concentration 0.2 μM) was dispensed using a Biotek MultiflowFX liquid dispenser and incubated for 2 h, followed by dispensing the probe JYQ-107 (2 μL, final concentration 20 nM). After 2 h incubation, the FP signal was recorded on a BMG Labtech PHERAstar plate reader (λex/em 480/520 nm). The relative loss of FP signal compared with reference controls was used to calculate the remaining enzyme activity.
Turning to `O=C(CCl)Nc1cc2c(cc1[N+](=O)[O-])OCCCO2`, the Inhibition % is listed as 3.15%. With `CN(C)c1ccc(NS(=O)(=O)C=Cc2ccccc2)cn1` the figure was 69.9%; with `O=C(CN1CCSC1=O)Nc1cn[nH]c1`, 11.7%. With `Cc1ccc(Oc2ccc(NC(=O)CCl)cc2)cc1` the figure was 36.3%; with `C=CC(=O)N1C2CCC1CC(CC(F)F)C2` (stereo not drawn), 6.6%; with `COC(=O)c1ccc(NC(=O)CCl)cc1`, 60.9%. With `Nc1ccc(S(=O)(=O)F)cc1` the figure was 5.99%; with `CCN(C(=O)CCl)c1nc2ccccc2s1`, 24.6%. Regarding `COCC(=O)Nc1ccc(S(=O)(=O)F)cc1`, the Inhibition % was found to be 13.6%. The result for `Cl.O=S(=O)(F)C1CCCNC1` (stereo not drawn) reads 8.33%; that for `C=CC(=O)N(Cc1nc(-c2cccnc2)no1)C(C)C`, 22.6%; that for `N#Cc1ccc(NC(=O)CCCl)cc1`, 9.81%.

As to `Cl.NCC1OB(O)c2ccccc21` (stereo not drawn), the Inhibition % worked out at 3.67%.

Turning to `CS(=O)(=O)c1ccccc1NC(=O)CCl`, the Inhibition % came out at 11.4%. With `C=CC(=O)N1CC2(CCOCC2)c2ccccc21` the figure was 7.61%; with `O=C(CCl)N1c2ccccc2OCC1c1ccccc1` (stereo not drawn), 28.9%.

As for `Cc1cc(C=C(C#N)C(=O)N2CCC2)c(C)n1CC(C)C`, the Inhibition % is -2.1%. For `COc1ccc(C)cc1S(=O)(=O)Oc1ccccn1`, the Inhibition % is on record as 17%. The result for `N#CC1COCCN1C(=O)c1cccc(S(=O)(=O)F)c1` (stereo not drawn) reads 93.6%; that for `O=C(CCl)Nc1cc(Cl)ccc1C(=O)O`, 47.9%; that for `CC(C)(C)c1ccc(NC(=O)CCl)cc1`, 100%. With `O=C(CCl)Nc1ccc2c(c1)OCCCO2` the figure was 57.7%.

On to `C=CC(=O)N1CCOCC1c1nnc(C(C)C)o1` (stereo not drawn), for which the Inhibition % is recorded as 10%. With `O=C(CCl)Nc1ncc([N+](=O)[O-])s1` the figure was 96.3%; with `CC(=O)c1ccc(N2CCN(C(=O)CCl)CC2)c(F)c1`, 11%. The result for `N#Cc1cc(N2CCCC2)c2ccccc2n1` reads 3.59%.

`O=C(CCl)N1CCCC2CCCCC21` (stereo not drawn): the Inhibition % was 14.1%.

For the molecule `CNC(=O)c1cc(C(=O)CCl)cn1C`, the Inhibition % is recorded as 5.61%. Regarding `O=C(CCl)Nc1cccc(C(=O)N2CCSCC2)c1`, the Inhibition % was 6.3%.

As to `COc1ccc(OC)c(C(=O)CCl)c1`, the Inhibition % stood at 11.8%.

On to `CC(NC(=O)CCl)c1ccc(Cl)cc1` (stereo not drawn), for which the Inhibition % is given as 6.77%. With `CN(CCN1C(=O)CCC1=O)Cc1nc2c(s1)CCCC2` the figure was 9.47%. The result for `O=C(CCl)N1CCN(c2ccc([N+](=O)[O-])cc2)CC1` reads 7.53%; that for `CN(CCOc1ccccc1F)c1cccnc1C#N`, 40.3%. With `Cc1cccc(N(Cc2ccccc2)C(=O)CCl)c1` the figure was 9.42%; with `Cl.O=C(CCl)Nc1ccncc1`, 14.4%.

Regarding `COc1ccc(CN2CCN(C(=O)CCl)CC2)cc1.Cl`, the Inhibition % was 10.6%. With `ClCC1COCCO1` (stereo not drawn) the figure was -2.68%.

Turning to `O=Cc1cccc(C(=O)O)c1O`, the Inhibition % was determined as 24.2%. The result for `C=CCOc1ccc(Cl)c(C#N)n1` reads 4.33%. With `CC1(C)OB(c2ccc(OCCc3ccccn3)cc2)OC1(C)C` the figure was -0.0918%; with `CC(=O)Nc1c(C)cc(C)c(C(=O)CCl)c1C`, 14%; with `CCCn1c(C)cc(C(=O)CCl)c1C`, 56%.

As to `O=C(CCl)Nc1cccc2ncccc12`, the Inhibition % was determined as 40.3%. With `O=C(c1cccc(S(=O)(=O)F)c1)N1CCCn2ncc(C3CC3)c21` the figure was 6.74%; with `Cc1nn(-c2ccccc2)c(C)c1CNC(=O)CCl`, 13.2%. For the molecule `CC1CC1C(=O)N1CCC(S(=O)(=O)F)CC1` (stereo not drawn), the Inhibition % amounted to 72.2%. Take `CC1CCc2ccccc2N1C(=O)CCl` (stereo not drawn): the Inhibition % was found to be 100%. With `CC(=O)NC(C)c1ccc(C(=O)CCl)cc1` (stereo not drawn), the Inhibition % came to 38.2%.

As to `CC1(C)OB(c2ccnn2-c2ccccc2)OC1(C)C`, the Inhibition % is 14.9%.

In the case of `Cc1nccc(NS(=O)(=O)c2ccc(S(=O)(=O)F)cc2)n1`, the Inhibition % turned out to be 57.9%. With `NC(=O)c1cccnc1S`, the Inhibition % was 4.97%.

On to `Cc1cccc(-n2cc(C(=O)CCl)nn2)c1`, for which the Inhibition % was 95.4%. Consider `C=CC(=O)N1CCCC(N(C)Cc2noc(C)n2)CC1` (stereo not drawn), for which the Inhibition % was 1.13%. As for `O=c1[nH]c(-c2cccc(S(=O)(=O)F)c2)nc2sc3c(c12)CCC3`, the Inhibition % amounted to 88.5%. With `N#Cc1nccnc1SC1CCCC1` the figure was 6.92%; with `O=C(CCl)Nc1ccc(Oc2ccccc2Cl)cc1`, 93.7%; with `CC1(C2CC2)CCN(c2cncc(C#N)n2)CC1`, 6.7%. `Cc1oncc1C(=O)CCl`: the Inhibition % worked out at 40.2%. On to `C=CC(=O)N1CC(n2nc(C)nc2C)C1`, for which the Inhibition % came to 9.38%. The result for `Cn1cc(S(=O)(=O)Oc2cccc(F)c2)c(=O)n(C)c1=O` reads 5.3%; that for `C=CS(=O)(=O)Nc1ccccc1`, 6.78%.

Take `CN(C(=O)CCl)C1CC1`: the Inhibition % is -0.367%. In the case of `CN(Cc1cc(Cl)cc(Cl)c1)C(=O)CCl`, the Inhibition % was determined as 32.4%. With `CC1(C)OB(c2cnc3ccnn3c2)OC1(C)C` the figure was 5.87%; with `COCC(C)NC(=O)C(C#N)=Cc1occc1C` (stereo not drawn), 5.2%; with `CC(F)(F)C1(C(=O)Nc2cccc(S(=O)(=O)F)c2)CC1`, 95.7%. In the case of `N#Cc1ccc(Cl)cn1`, the Inhibition % stood at 8.27%. The result for `Cc1nn(-c2ccccc2)c(O)c1C(=O)CCl` reads 64.4%; that for `COCc1ccc(SC(=O)N(C)C)cc1`, 7.64%; that for `O=C1CN=C(S)N1c1ccccc1Cl`, 5.52%. With `O=c1cnc2ccccc2n1CCS(=O)(=O)F` the figure was 13.8%; with `O=C(CCCl)Nc1ccc2c(c1)OCCO2`, 7.65%. With `O=S(=O)(F)c1ccc(S(=O)(=O)Nc2ncccc2Cl)cc1` the figure was 32.9%; with `N#Cc1[nH]ccc2nccc1-2`, 18.7%; with `C=CC(=O)Nc1ccc2sncc2c1`, 97.4%.

In the case of `O=C(O)CC1OCCCO1`, the Inhibition % stood at -4.03%. With `O=C(O)CC1(CS)CC1` the figure was 80.8%. The result for `N#Cc1ncn(Cc2ccc(F)cc2Cl)n1` reads 0.898%. `N#Cc1ccc2c(n1)CCCC2`: the Inhibition % is 7.43%. With `CCc1nccn1S(=O)(=O)c1cc(C)c(OC)cc1C` the figure was 7.23%; with `O=C(C1CCOCC1)N1CCCC(CS(=O)(=O)F)C1` (stereo not drawn), 55.9%; with `Cl.O=C(CCl)Nc1ccccn1`, 14.1%. The result for `C=CC(=O)NCCC(=O)N1c2ccccc2CCC1C` (stereo not drawn) reads 5.89%.
